Results filed as inconclusive are left out. Calls of active or inactive are those of the source. Unless noted, calls follow the shape of the dose curve; as a rule, active = well fitted curve in the direction sought with a large enough effect in the repeat runs; inconclusive = weak or mixed curves; inactive = no such curve, though single readings can be large; an effect the other way counts as inactive or inconclusive.

The nature of test [1]: qHTS assay to identify small molecule agonists of the peroxisome proliferator-activated receptor delta (PPARd) signaling pathway - cell viability counter screen (AID 743211). Also: nearly all actives have a fitted effect of over 55% in size. Also: potency is read from the fitted curve at half-maximal effect. A digest of the protocol: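 Viability of GeneBLAzer PPARd UAS-bla HEK293H cells was assessed after 17 h compound incubation at 37C, using CellTiter-Glo reagent added after the reporter read and luminescence recorded 30 min later.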

Test [2] is described as follows: qHTS assay to identify small molecule antagonists of the peroxisome proliferator-activated receptor delta (PPARd) signaling pathway - cell viability counter screen (AID 743213). Also: nearly all actives have a fitted effect of over 50% in size. Also: potency is read from the fitted curve at half-maximal effect. The essentials: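 Agonist-stimulated (L165041, 300 nM final) HEK293H PPARd UAS-bla cells are exposed to compounds for 17 h at 37 C, and ATP-based luminescence (CellTiter-Glo) from the same wells reports cytotoxicity.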
For orientation: In qHTS, concentration-response curves come from the screen itself.

Test [3] deals with Peroxisome proliferator-activated receptor delta (Homo sapiens) (UniProt Q03181). Briefly: qHTS assay to identify small molecule antagonists of the peroxisome proliferator-activated receptor delta (PPARd) signaling pathway (AID 743215; active = well fitted inhibition curve with a large enough effect in the signal ratio in the repeat runs, not every such curve was filed as active; the % refers to the signal ratio; also: potency is read from the fitted curve at half-maximal effect). The essentials:
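HEK293H UAS-bla, PPARd; agonist L165041 300 nM final with cpd in DMSO; 37 C 17 h; FRET substrate, RT 2 h; fluorescence intensity.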

Test [4] in a line: qHTS assay to identify small molecule agonists of the farnesoid-X-receptor (FXR) signaling pathway - cell viability counter screen (AID 743218). Also: nearly all actives have a fitted effect of over 45% in size. Also: potency is read from the fitted curve at half-maximal effect. A digest of the protocol:
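Parallel cytotoxicity test: compound-treated (16 h, 37 C) HEK 293T FXR-bla reporter cells were lysed with CellTiter-Glo and luminescence recorded.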

Test [5] can be described thus: qHTS assay to identify small molecule antagonists of the farnesoid-X-receptor (FXR) signaling pathway - cell viability counter screen (AID 743221; active = well fitted cell-killing curve with a large enough effect in the repeat runs, not every such curve was filed as active; also: nearly all actives have a fitted effect of over 50% in size; also: potency is read from the fitted curve at half-maximal effect). A digest of the protocol: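 Quantitative HTS of the Tox21 10K library run in parallel with the beta-lactamase reporter read. HEK 293T cells carrying a UAS-driven bla reporter got compound and 50 uM CDCA (final) for 16 h; ATP-based luminescence followed.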

Test [6] can be described thus: qHTS assay to identify small molecule agonists of the vitamin D receptor (VDR) signaling pathway - cell viability counter screen (AID 743224). Also: nearly all actives have a fitted effect of over 50% in size. Also: potency is read from the fitted curve at half-maximal effect. The essentials:
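Plated VDR-bla cells (4 h, 37C) received compound, incubated 16 h, then LiveBLAzer substrate 2 h RT; CellTiter-Glo added afterwards, luminescence read at 30 min.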

Test [7] can be described thus: qHTS assay to identify small molecule agonists of the NFkB signaling pathway - cell viability counter screen (AID 1159515; calls by dose curve; also: nearly all actives have a fitted effect of over 55% in size; also: potency is read from the fitted curve at half-maximal effect). A digest of the protocol: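 Using the same wells as the NFkB reporter read, ME-180 NFkB-bla cells given compounds for 5 hr were assessed for viability via CellTiter-Glo, with luminescence taken after a 30 min room-temperature incubation.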
Test [8] in a line: qHTS assay to identify small molecule agonists of the endoplasmic reticulum stress response signaling pathway - cell viability counter screen (AID 1159517; calls by dose curve; also: nearly all actives have a fitted effect of over 50% in size; also: potency is read from the fitted curve at half-maximal effect). The essentials:
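Luminescence readout: CellTiter-Glo, 30 min RT, same wells as the ESRE-bla reporter read. HeLa ESRE-bla, 1,500 cells/well, o/n 37 C; cpd 5 hr 37 C/5% CO2.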

In test [9] the target is Nuclear receptor ROR-gamma (Homo sapiens) (UniProt P51449). As to the kind of experiment: qHTS assay to identify small molecule antagonists of the retinoid-related orphan receptor gamma (ROR-gamma) signaling pathway (AID 1159521; also: nearly all actives have a fitted effect of over 50% in size; also: potency is read from the fitted curve at half-maximal effect). The essentials: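 RORγ antagonism is scored from reduced reporter luminescence in Tet-on CHO cells. Induction used 1 uM final doxycycline hyclate for 16 h at 37 C, following a 2 h compound exposure.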

Test [10] can be described thus: qHTS assay to identify small molecule agonists of the AP-1 signaling pathway - cell viability counter screen (AID 1159525; calls by dose curve; also: nearly all actives have a fitted effect of over 55% in size; also: potency is read from the fitted curve at half-maximal effect). A digest of the protocol: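 ME-180 AP-1-bla, 2500 cells/well, Opti-MEM + 0.5% dialyzed FBS; overnight 37 °C; cpd 15-pt titration, 5 h 37 °C; CellTiter-Glo 30 min RT; luminescence read; normalised to TOAB and DMSO controls.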
The target in test [11] is Peroxisome proliferator-activated receptor delta (Homo sapiens) (UniProt Q03181). As to the kind of experiment: qHTS assay to identify small molecule agonists of the peroxisome proliferator-activated receptor delta (PPARd) signaling pathway (AID 743212; calls by dose curve). A digest of the protocol:
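GeneBLAzer PPARd UAS-bla HEK293H cells (beta-lactamase reporter under UAS control), plated and rested 5 h at 37 C, then exposed to compounds in DMSO at 37 C; LiveBLAzer B/G FRET substrate added, 2 h room temperature, fluorescence read.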

The target of test [12] is Bile acid receptor (Homo sapiens) (UniProt Q96RI1). Briefly: qHTS assay to identify small molecule antagonists of the farnesoid-X-receptor (FXR) signaling pathway (AID 743217; active = well fitted inhibition curve with a large enough effect in the signal ratio in the repeat runs, not every such curve was filed as active; the % refers to the signal ratio; also: potency is read from the fitted curve at half-maximal effect). The essentials:
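GeneBLAzer FXR-UAS-bla HEK 293T, CDCA-stimulated (50 uM final). Compound treatment 16 h, 37 °C. Detection: beta-lactamase cleavage of B/G FRET substrate, fluorescence.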

Test [13] can be described thus: qHTS assay to identify small molecule antagonists of the vitamin D receptor (VDR) signaling pathway - cell viability counter screen (AID 743225). Also: nearly all actives have a fitted effect of over 50% in size. Also: potency is read from the fitted curve at half-maximal effect. The essentials:
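Cells (VDR-UAS-bla HEK 293T) are plated, rested 4 h at 37C, dosed with compound and 3 nM final 1-alpha,25-dihydroxy vitamin D3, and incubated 16 h. Viability is taken from CellTiter-Glo luminescence in the reporter wells.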

Test [14] in a line: qHTS assay to identify small molecule antagonists of the retinoid-related orphan receptor gamma (ROR-gamma) signaling pathway - cell viability counter screen (AID 1159520). Also: nearly all actives have a fitted effect of over 50% in size. Also: potency is read from the fitted curve at half-maximal effect. The essentials:
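Tet-on ROR gamma CHO cells (1,000/well) were plated 4 hr, given compounds in DMSO for 2 hr at 37 C, then induced with 1 uM final doxycycline for 16 hr. Viability was read as ATP by CellTiter-Glo luminescence after 30 min.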

Test [15] has as its target Bile acid receptor (Homo sapiens) (UniProt Q96RI1). As to the kind of experiment: qHTS assay to identify small molecule agonists of the farnesoid-X-receptor (FXR) signaling pathway (AID 743220; active = well fitted activation curve with a large enough effect in the signal ratio in the repeat runs, not every such curve was filed as active; the % refers to the signal ratio). A digest of the protocol:
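Beta-lactamase reporter under UAS control in GeneBLAzer FXR HEK 293T cells (5000/well) measured with LiveBLAzer FRET substrate after 2 h at room temperature. Compound exposure lasted 16 h at 37C.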

In test [16] the target is Vitamin D3 receptor (Homo sapiens) (UniProt P11473). Briefly: qHTS assay to identify small molecule agonists of the vitamin D receptor (VDR) signaling pathway (AID 743222; calls by dose curve). A digest of the protocol: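 In VDR-bla cells, compound-induced beta-lactamase expression is quantified by FRET substrate fluorescence. Treatment lasts 16 h at 37C; substrate develops 2 h at room temperature.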
Vitamin D3 receptor (Homo sapiens), sequence (P11473 whole entry, looked up): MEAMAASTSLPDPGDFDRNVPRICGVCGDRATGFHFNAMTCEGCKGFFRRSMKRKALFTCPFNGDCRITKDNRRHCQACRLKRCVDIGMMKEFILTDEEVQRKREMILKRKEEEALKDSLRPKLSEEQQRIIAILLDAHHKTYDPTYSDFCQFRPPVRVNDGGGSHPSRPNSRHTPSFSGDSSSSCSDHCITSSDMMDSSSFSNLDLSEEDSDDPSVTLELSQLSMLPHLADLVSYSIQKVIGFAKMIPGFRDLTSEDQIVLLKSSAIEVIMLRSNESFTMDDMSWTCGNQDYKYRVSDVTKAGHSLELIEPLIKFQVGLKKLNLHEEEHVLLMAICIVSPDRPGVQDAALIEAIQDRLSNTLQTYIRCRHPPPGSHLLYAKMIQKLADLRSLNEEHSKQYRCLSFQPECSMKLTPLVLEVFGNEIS

Test [17] shares this target. As to the kind of experiment: qHTS assay to identify small molecule antagonists of the vitamin D receptor (VDR) signaling pathway (AID 743223; active = well fitted inhibition curve with a large enough effect in the signal ratio in the repeat runs, not every such curve was filed as active; the % refers to the signal ratio; also: potency is read from the fitted curve at half-maximal effect). The essentials: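 Fluorescence from LiveBLAzer B/G FRET substrate, read after 2 h at room temperature, reflects beta-lactamase reporter activity in VDR-bla cells treated 16 h at 37C with compounds and agonist 1alpha,25-dihydroxyvitamin D3 (3 nM final).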

The nature of test [18]: qHTS assay to identify small molecule agonists of the AP-1 signaling pathway (AID 1159526; calls by dose curve).

Bile acid receptor (Homo sapiens), sequence (Q96RI1 whole entry, looked up): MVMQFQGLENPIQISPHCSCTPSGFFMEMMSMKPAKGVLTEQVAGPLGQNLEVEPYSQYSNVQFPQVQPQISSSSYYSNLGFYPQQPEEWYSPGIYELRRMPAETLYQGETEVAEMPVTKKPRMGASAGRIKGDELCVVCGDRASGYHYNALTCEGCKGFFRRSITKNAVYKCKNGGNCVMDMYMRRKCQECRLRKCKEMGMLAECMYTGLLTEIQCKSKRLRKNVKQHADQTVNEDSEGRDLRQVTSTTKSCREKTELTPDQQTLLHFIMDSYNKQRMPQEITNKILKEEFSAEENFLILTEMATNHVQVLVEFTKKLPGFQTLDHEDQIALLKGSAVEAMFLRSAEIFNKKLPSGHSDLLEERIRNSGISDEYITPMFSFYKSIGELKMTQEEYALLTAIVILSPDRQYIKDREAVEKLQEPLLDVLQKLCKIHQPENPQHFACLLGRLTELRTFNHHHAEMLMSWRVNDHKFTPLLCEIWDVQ
Peroxisome proliferator-activated receptor delta (Homo sapiens), sequence (Q03181 whole entry, looked up): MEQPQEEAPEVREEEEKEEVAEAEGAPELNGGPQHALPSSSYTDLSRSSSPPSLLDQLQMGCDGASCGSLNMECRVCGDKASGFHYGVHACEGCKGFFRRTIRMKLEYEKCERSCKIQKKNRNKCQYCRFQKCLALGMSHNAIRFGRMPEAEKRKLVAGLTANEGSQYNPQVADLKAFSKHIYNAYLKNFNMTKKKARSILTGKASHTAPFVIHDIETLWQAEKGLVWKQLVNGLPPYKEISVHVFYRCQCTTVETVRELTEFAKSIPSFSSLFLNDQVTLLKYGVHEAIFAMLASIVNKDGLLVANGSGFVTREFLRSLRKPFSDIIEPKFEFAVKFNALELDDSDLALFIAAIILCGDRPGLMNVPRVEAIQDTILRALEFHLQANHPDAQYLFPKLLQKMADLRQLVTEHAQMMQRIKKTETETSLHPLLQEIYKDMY

For `CCOc1cc(C(C)(C)C)ccc1C1COC(c2c(F)cccc2F)=N1` (centres undefined), the Potency in [1] is 29.7 µM (active); in test [2], 33.4 µM (active); in test [3], 29.7 µM (active); in [4], 33.4 µM (active); in test [5] it was 29.7 µM (active); in test [6] it was 23.6 µM (active). Besides, in test [9], the Potency is 33.1 µM (active). Moreover, the Potency entry in test [7], in test [8] and in test [10] was “inactive” throughout.
`CC(C)OC(=S)S`: the Potency entry in [1], in test [11], in test [2], in test [12], in test [4] and in test [5] was “inactive” in each case. In addition, the Potency entry in test [13], in [7], in test [8] and in test [10] was “inactive” in each case. The Potency in test [9] is 15.4 µM (active).
With `CCC[CH2][Sn]([CH2]CCC)([CH2]CCC)[O]C(=O)c1ccccc1`, the Potency is 0.616 µM (active) in test [1]; 1.38 µM (active) in test [2]; 0.616 µM (active) in test [4]; 2.45 µM (active) in test [5]; 0.692 µM (active) in test [6]; 1.95 µM (active) in test [13]. Further, the Potency is 0.436 µM (active) in test [7], 4.9 µM (active) in test [8], 0.686 µM (active) in test [14] and 1.23 µM (active) in test [10].
For `Cc1cc(N=Nc2ccccc2C)ccc1N`, the Potency entry in test [2], in test [3], in [4], in test [5], in test [13] and in test [7] was “inactive” in each case. In addition, the Potency result in [8] and in test [9] was “inactive” throughout. Moreover, in test [15], the compound was called inactive.
Consider `CCCN(CCC)c1c([N+](=O)[O-])cc(S(N)(=O)=O)cc1[N+](=O)[O-]`, for which the Potency in test [1] was 20.8 µM (active); in test [2], 37 µM (active); in test [3], 58.6 µM (active); in test [12], 58.6 µM (active); in test [5] it was 52.2 µM (active); in test [6] it was 52.2 µM (active). Moreover, the Potency in test [13] was 11.7 µM (active); in [7], 52.2 µM (active); in test [8], 52.2 µM (active); in [14] it was 54.5 µM (active); in test [10], 43.6 µM (active).
Consider `O=[N+]([O-])c1ccc2ccc3cccc4ccc1c2c34`, for which the Potency result in test [2], in test [3], in [12], in test [4], in [5] and in test [16] was “inactive” each time. For the same compound, the Potency result in [17], in test [6], in test [13], in test [7], in test [8] and in test [9] was “inactive” each time. The Potency entry in [10] and in test [18] was “inactive” throughout. In addition, the result in [15] was inactive.
As for `CCCCCCCCc1ccc(O)cc1`, the Potency in test [7] is 49.3 µM (active); in test [8] it was 49.3 µM (active); in test [10], 22 µM (active). In addition, the Potency result in [9] was “inactive”.
For `CCCCCCCCCC[N+](C)(C)CCCCCCCCCC`, the Potency in [1] was 21.9 µM (active); in test [2], 19.5 µM (active); in test [4] it was 49 µM (active); in test [5], 54.9 µM (active); in test [17], 43.6 µM (active); in test [6], 19.5 µM (active). Besides, the Potency in test [13] is 15.5 µM (active); in test [7], 54.9 µM (active); in [8], 54.9 µM (active); in test [9], 21.7 µM (active); in test [10], 34.7 µM (active).
For `COC(=O)N(C(=O)N1CO[C@@]2(C(=O)OC)Cc3cc(Cl)ccc3C2=N1)c1ccc(OC(F)(F)F)cc1`, the Potency entry in test [4], in test [5], in [17], in test [6], in [7] and in [8] was “inactive” in each case. For the same compound, the Potency result in test [14] and in [10] was “inactive” each time.
